Test results: ChEMBL document CHEMBL3988442, “University of Dundee, Small-Polar-MMV Screening Library” (2021)
For part of these data: Potency and affinity values are given separately.

What follows are compounds tested against T1, Ubiquitin-activating enzyme e1, putative (Leishmania donovani (strain BPK282A1)) (UniProt E9BSI1) (assay: Leishmania donovani Ubiquitin Activating Enzyme (LdE1)). Conditions: 30 µM.
T1 sequence (whole entry): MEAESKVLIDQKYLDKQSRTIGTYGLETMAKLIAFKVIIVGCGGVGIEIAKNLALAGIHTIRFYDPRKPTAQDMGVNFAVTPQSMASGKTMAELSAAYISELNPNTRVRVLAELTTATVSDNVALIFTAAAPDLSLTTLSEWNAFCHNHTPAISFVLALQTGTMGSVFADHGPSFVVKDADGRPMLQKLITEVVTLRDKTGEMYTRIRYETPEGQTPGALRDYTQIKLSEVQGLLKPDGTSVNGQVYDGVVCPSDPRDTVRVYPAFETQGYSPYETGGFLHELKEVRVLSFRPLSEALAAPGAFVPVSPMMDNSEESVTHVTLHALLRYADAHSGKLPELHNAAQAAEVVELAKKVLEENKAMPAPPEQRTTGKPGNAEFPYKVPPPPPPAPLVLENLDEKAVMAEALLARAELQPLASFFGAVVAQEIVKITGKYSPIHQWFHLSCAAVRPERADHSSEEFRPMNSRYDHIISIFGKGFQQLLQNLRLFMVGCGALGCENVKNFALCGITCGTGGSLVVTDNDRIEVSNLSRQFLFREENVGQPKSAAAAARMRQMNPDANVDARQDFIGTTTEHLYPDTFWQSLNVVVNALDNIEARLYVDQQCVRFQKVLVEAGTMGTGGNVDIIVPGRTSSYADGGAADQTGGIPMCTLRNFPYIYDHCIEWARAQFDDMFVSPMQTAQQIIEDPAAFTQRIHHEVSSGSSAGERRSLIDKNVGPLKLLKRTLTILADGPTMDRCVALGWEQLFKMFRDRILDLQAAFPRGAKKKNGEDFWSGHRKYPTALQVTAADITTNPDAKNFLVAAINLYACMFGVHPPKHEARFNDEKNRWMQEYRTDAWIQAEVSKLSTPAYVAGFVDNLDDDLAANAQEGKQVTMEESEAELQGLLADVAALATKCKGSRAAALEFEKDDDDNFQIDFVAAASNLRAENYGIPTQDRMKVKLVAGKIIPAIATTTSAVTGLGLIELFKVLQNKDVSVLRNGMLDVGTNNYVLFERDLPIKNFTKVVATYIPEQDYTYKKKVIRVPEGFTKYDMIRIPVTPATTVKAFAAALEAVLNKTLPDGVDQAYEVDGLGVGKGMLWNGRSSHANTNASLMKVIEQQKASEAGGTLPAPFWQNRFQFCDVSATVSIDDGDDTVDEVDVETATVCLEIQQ
Format: functional
Parameters: scale not given: direction of the effect not stated beside the values

SMILES	Percent Effect [%]
CCc1noc(C(C)N2CCN(Cc3nc(C)c(C)o3)CC2)n1 (centres undefined)	0
CCn1cnnc1C1CCN(C(=O)c2cnc3ccccc3n2)CC1	5.26
CN(CC(=O)NCc1ccccn1)CC1CCCN1c1cccnn1 (centres undefined)	-5.41
CC(C)(NCC(=O)NCCC#N)c1ccc2c(c1)OCCO2	27
Cc1ccc(NC2CCN(C(=O)c3cccc(F)c3F)CC2)nn1	-6.33
Clc1ccccc1C1(c2ccnc(-c3ncccn3)n2)CCNCC1	7.79
O=C1CC(c2ccncc2)c2c(c(C(=O)O)cn2-c2ccc(F)cc2)N1 (centres undefined)	12
O=C(NCCC(=O)N1CCCc2ccccc21)c1c(O)cc(F)cc1F	10.4
CNC(=O)N1C[C@H]2CC[C@@]3(N=C(c4ccccc4)NC3=O)[C@H]2C1	2.6
Cc1cc(CN(C)C2CCCN(Cc3noc(C4CC4)n3)C2)no1 (centres undefined)	15.8
C=C1c2ccccc2C(=O)N1CCC(=O)N1CCNC(=O)C1	15.8
CCOC(=O)CCNC(=O)N1CCN(c2nc3ccccc3n2C)CC1	10.4
CNc1cc(N2CCCC2CNCc2c[nH]nc2C(C)(C)C)ncn1 (centres undefined)	0
COCC1c2c(cnn2CC2CC2)CCN1Cc1nccs1 (centres undefined)	13.3
CCc1nnc2n1CCN(C(=O)c1csc(-c3cnn(C)c3)n1)C2	12.5
Cn1ncc2c1CCCC2NCc1cc(Br)cs1 (centres undefined)	13
CCC(C)c1noc(C2CCN(C(=O)c3cccs3)CC2)n1 (centres undefined)	7.79
CCn1cnnc1CNC(=O)NC(C)C(C)C (centres undefined)	13
O=C(CC1CCCC1)N1CCCC(c2n[nH]c3nccnc23)C1 (centres undefined)	6.76
Fc1ccc2[nH]c(C3CCCN3CCc3ccccn3)nc2c1 (centres undefined)	8.22

These compounds were tested against AMP-activated protein kinase, AMPK (Homo sapiens) (UniProt P54646+O43741+P54619+Q9UGJ0+Q9Y478+Q13131+Q9UGI9) (assay: AMP-dependent Kinase enzyme assay. An in vitro enzyme assay that detects ADP turnover that is directly proportional to AMPK activity. This uses naive AMPK that is activated during the assay with MK-8722). Conditions: 30 µM.
Format: functional
Parameters: scale not given: direction of the effect not stated beside the values

SMILES	Percent Effect [%]
CC(C)COC(C)C(=O)NCc1ccc(OC(C)C)nc1 (centres undefined)	-0.374
CCc1n[nH]c(C2CN(CCc3cccs3)CCO2)n1 (centres undefined)	-4.38
CC(=O)N1CCCC(c2ccc(Nc3nc(C)cc(C)n3)cn2)C1 (centres undefined)	9.18
CN(CC1(O)CCCN(CCC2CCCCC2)C1=O)C1CCOCC1 (centres undefined)	-4.88
Cc1noc(C2CCC3(CCN(C(=O)c4c(C)noc4C)CC3)O2)n1 (centres undefined)	-4.63
COc1ncccc1NC(=O)N1CCC(CNC(C)=O)CC1	-2.93
CN1CCN(CCCNC(=O)c2cc(Cl)c3c(c2)OCO3)CC1	-11.6
O=C(NS(=O)(=O)c1ccc2c(c1)OCCO2)c1ccc(Br)cc1F	13.5
CCN1CCC(CNC(=O)C2(c3cccc(C)c3)CC2)C1 (centres undefined)	6.26
CC(C)N(C)Cc1cnc2n1CCN(CCc1ccccc1)C2	23.2
CNc1nc2c(c(C(=O)N3CCCC3)n1)CN(Cc1nccn1C)CC2	-8.14
Cc1ccc(-n2nnc(CC(=O)N3CCSCC3)c2C)cc1	-1.3
Cc1nc(CN2CCCC(N(C)Cc3nnsc3Cl)C2)no1 (centres undefined)	0.941
Cc1nc(-c2ccccc2)sc1C(=O)NCCNc1ncccn1	-5.12
Cc1cc(=O)n(CC(=O)NCCC(C)C)c(-c2cccc(Cl)c2)n1	3.52
CCn1ccnc1CN(C)C1CCCN(CCc2ccccc2)C1 (centres undefined)	0.137
CCN1CCN(c2ncc(-c3cc(C)no3)c(-c3ccoc3C)n2)CC1	5

SMILES	Percent Effect [%]
COc1ccccc1CC(=O)N1CCC(NCc2c[nH]nc2C)CC1	-1.94
CN(Cc1cccc(F)c1)C1CCN(CCc2ccccn2)CC1	-5.03
CC(C)c1nc2n(n1)CC(NCc1nc(-c3cccnc3)no1)CC2 (centres undefined)	-1.93
CCc1noc(C(C)N2CCN(Cc3nc(C)c(C)o3)CC2)n1 (centres undefined)	6.83
CCn1cnnc1C1CCN(C(=O)c2cnc3ccccc3n2)CC1	5.47
CN(CC(=O)NCc1ccccn1)CC1CCCN1c1cccnn1 (centres undefined)	-4.72
CC(C)(NCC(=O)NCCC#N)c1ccc2c(c1)OCCO2	-8.79
Cc1ccc(NC2CCN(C(=O)c3cccc(F)c3F)CC2)nn1	2.51
Clc1ccccc1C1(c2ccnc(-c3ncccn3)n2)CCNCC1	1.81
O=C1CC(c2ccncc2)c2c(c(C(=O)O)cn2-c2ccc(F)cc2)N1 (centres undefined)	-34.9
O=C(NCCC(=O)N1CCCc2ccccc21)c1c(O)cc(F)cc1F	-0.269
CNC(=O)N1C[C@H]2CC[C@@]3(N=C(c4ccccc4)NC3=O)[C@H]2C1	0.951
Cc1cc(CN(C)C2CCCN(Cc3noc(C4CC4)n3)C2)no1 (centres undefined)	-10.8
C=C1c2ccccc2C(=O)N1CCC(=O)N1CCNC(=O)C1	-1.19
CCOC(=O)CCNC(=O)N1CCN(c2nc3ccccc3n2C)CC1	1.91
CNc1cc(N2CCCC2CNCc2c[nH]nc2C(C)(C)C)ncn1 (centres undefined)	-14.4
COCC1c2c(cnn2CC2CC2)CCN1Cc1nccs1 (centres undefined)	-1.8
